Compounds with a hit are over-represented: about 3.8% of the library has one in this group of screens.
KLK7 zymogen act = proKLK7 zymogen activators, primary screen, biochemical, fluorescence intensity | activation, % at 7 µM | 370,000 compounds, 0.9% hits | purified proKLK7, EDANS-DABCYL substrate fluorescence; 100% is mature enzyme control, 0% vehicle | Kallikrein-7 (Homo sapiens), P49862;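 active means activation above the mean of all tested compounds plus 3 SD, computed per campaign excluding outliers beyond control limits, cut at about 13% in these data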
ADAM10 inh = human ADAM10 inhibitors, primary screen, biochemical, QFRET, HTS; recombinant ADAM10, EDANS/DABCYL FRET peptide cleavage, 3 h; inhibition, % at 7 µM; 370,000 compounds, 0.62% hits; AID 720582, 2013;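 active means inhibition above a per-campaign cutoff equal to the mean of compounds falling between control-based bounds plus 3 SD, cut at about 20% in these data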;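 further: 0% = DMSO wells while the 100% control is not disclosed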
Target sequence (O14672 214-748 limits assumed): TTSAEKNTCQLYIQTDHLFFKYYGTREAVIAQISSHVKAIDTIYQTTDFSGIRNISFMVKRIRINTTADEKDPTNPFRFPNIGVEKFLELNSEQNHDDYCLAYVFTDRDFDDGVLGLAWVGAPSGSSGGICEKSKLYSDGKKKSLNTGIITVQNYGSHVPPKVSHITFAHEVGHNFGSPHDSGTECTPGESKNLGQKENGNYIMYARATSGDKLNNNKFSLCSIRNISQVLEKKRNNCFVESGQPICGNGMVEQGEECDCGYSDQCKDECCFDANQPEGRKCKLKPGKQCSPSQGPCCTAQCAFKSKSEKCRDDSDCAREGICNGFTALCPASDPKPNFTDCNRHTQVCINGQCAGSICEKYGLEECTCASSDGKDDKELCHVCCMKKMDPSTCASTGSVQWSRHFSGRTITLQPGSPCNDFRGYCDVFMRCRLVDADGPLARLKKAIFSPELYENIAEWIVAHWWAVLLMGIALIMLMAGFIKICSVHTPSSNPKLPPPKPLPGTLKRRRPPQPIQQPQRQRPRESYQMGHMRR
Ecoli rRNA inh = reduced GFP signal of wild-type E. coli, primary screen, bacterial rRNA inhibitor project, GFP/RFP fluorescence, OD600, single point. 350,000 compounds, 1.6% hits. GFP signal change (wild-type ribosome), % (no concentration beside the values). E. coli WT GFP vs humanized-ribosome RFP mutants, 24 h; hits give low values; DMSO median 0, no signal -100;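 active means significant combined selectivity score with lowered wild-type GFP, culture density cut under 30%, mutant RFP and density less affected; inactive means any of these conditions unmet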
ADAM17 inh = ADAM17 inhibitors, primary screen, biochemical, QFRET | 370,000 compounds, 0.83% hits | inhibition, % at 6.95 µM | recombinant ADAM17, EDANS/DABCYL FRET peptide cleavage;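 active means inhibition above the mean of compounds lying between control limits plus 3 SD, set per campaign, cut at about 8.5% in these data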;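 further: 0% = DMSO-only wells as the low control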
FGF22 binding = binders of human FGF22 protein, primary screen, FGF22 synaptogenesis inhibitor project, biophysical, thermal shift, single point. Fibroblast growth factor 22 (Homo sapiens), Q9HCT0. recombinant FGF22 thermal shift, SYPRO orange fluorescence; percent of sucrose octasulfate shift, DMSO zero. activity (Tm shift, normalised), % at 9.99 µM. 340,000 compounds, 1.5% hits. AID 651658, 2012;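 active means mean Tm shift, scaled 0 neutral to 100 positive control, at about 1.3% or above, every replicate too, limit read from the data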
Target sequence (Q9HCT0 whole entry, looked up): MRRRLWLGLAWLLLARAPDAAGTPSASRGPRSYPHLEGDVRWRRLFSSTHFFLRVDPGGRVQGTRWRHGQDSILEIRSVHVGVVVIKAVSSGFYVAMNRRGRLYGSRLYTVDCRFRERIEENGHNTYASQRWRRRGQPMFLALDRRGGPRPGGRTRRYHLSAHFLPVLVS
ADAM10 counter = ADAM10 inhibitors, counter-screen for ADAM17 exosite inhibitor project, biochemical, FRET, human ADAM10. shares compounds with ADAM17 inh. recombinant ADAM10, EDANS/DABCYL FRET peptide cleavage, 3 h. inhibition, % at 6.95 µM. 2,900 compounds, 47% hits. AID 743256, 2014;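 active means mean inhibition over the triplicate runs exceeds the activity threshold set in the earlier primary screen, cut at about 20% in these data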;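 further: 0% = DMSO wells and 100% = marimastat wells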
ADAM17 confirm = ADAM17 inhibitors, hit retest, confirmation, biochemical, QFRET peptide cleavage | shares compounds with ADAM17 inh | recombinant ADAM17, EDANS/DABCYL QFRET peptide cleavage | inhibition, % at 6.95 µM | 2,900 compounds, 65% hits | AID 743257, 2014;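 active means mean inhibition across replicates above the hit cutoff set in the primary screen, cut at about 8.5% in these data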;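 further: 0% = DMSO wells and 100% = marimastat wells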
The depositor's hits bear a star; · = no result shown; ! = repeats disagree.

SMILES | KLK7 zymogen act | ADAM10 inh | Ecoli rRNA inh | ADAM17 inh | FGF22 binding | ADAM10 counter | ADAM17 confirm
COCC(=O)N(C)C[C@H]1Oc2ncc(C#C[C@H](C)O)cc2C(=O)N([C@@H](C)CO)C[C@@H]1C | · | · | 2.3 | · | -0.2 | · | ·
O=C1C[C@@H](c2ccccc2)C(=O)N[C@H](c2ccc3c(c2)OCO3)C/C=C\C[C@@H](c2ccc(F)cc2)N1 | · | · | -0.5 | · | · | · | ·
CCSc1ccccc1C(=O)Nc1cc(OC)c(OC)c(OC)c1 | 0.5 | -0.3 | 10.2 | -0.5 | 0.2 | · | ·
Cc1ccc2c(c1)C(c1ccc(O)cc1)(c1ccc(O)cc1)C(=O)N2C | 0.4 | 4.7 | 1.9 | 0.4 | 0.1 | · | ·
CC1C(=O)N(Cc2cn(CCC3OCCO3)nn2)CCS(=O)(=O)N1Cc1ccc(-c2ccc(F)cc2)cc1 (centres undefined) | 0.5 | -8.4 | -3.0 | 10.0* | · | 4.0 | 1.5
O=C(CN1CCOCC1)Nc1ccccc1F | -0.1 | 7.2 | 4.6 | 9.1* | -0.2 | -1.7 | -1.3
C[C@@H]1CN([C@H](C)CO)C(=O)c2cc(-c3ccncc3)cnc2O[C@@H]1CN(C)C(=O)c1cccc(F)c1 | · | · | -0.4 | · | -0.3 | · | ·
CCCCOc1ccc2c(c1)/C(=C(\C(Cl)=C(Cl)Cl)[N+](=O)[O-])N2 | -3.8 | -49.2 | 6.6 | -19.7 | 0.1 | · | ·
O=C(NCc1cccs1)c1cc(-c2ccccc2)nn1CC1CC(c2cccc([N+](=O)[O-])c2)=NO1 (centres undefined) | -0.2 | 15.7 | 5.9 | 11.4* | -0.1 | 27.5* | 13.2*
CC(=O)C1=CCC(c2ccc(Cl)cc2)N(S(=O)(=O)c2ccc(C)cc2)C1 (centres undefined) | 0.6 | 19.3 | -2.7 | 11.8*! | -0.2 | 9.0 | 3.0
CC[C@@]1(C(=O)OC)N[C@H](CN(C)S(=O)(=O)c2ccc(-c3ccccc3)cc2)[C@@H]2C(=O)N(C)C(=O)[C@@H]21 | 0.5 | 7.5 | -0.1 | 12.8* | -0.1 | 12.0 | 6.0
COc1ccc([C@H]2C[C@H](n3cc(COC(=O)c4ccccc4)nn3)[C@@H](O)CN2Cc2cccs2)cc1 | 0.3 | 10.8 | 2.6 | 12.1* | 0.1 | 31.6* | 14.1*
O=C(C1CCCC1)N1CC(=O)N2[C@H](CO)[C@H](c3ccc(C#CCc4ccccc4)cc3)[C@H]2C1 | · | · | -0.8 | · | · | · | ·
CC(C)CCN1C(=O)CC(NNC(=O)c2ccc(S(=O)(=O)N3CCCC3)cc2)C1=O (centres undefined) | 0.1 | -0.4 | 0.0 | -1.8 | -0.2 | · | ·
N#CCOc1ccccc1CNC[C@H]1O[C@@H](n2cnc(C(N)=O)n2)[C@H](O)[C@@H]1O | -0.5 | 2.6 | 9.4 | 9.7* | -0.1 | 15.4 | 7.0
CN1CCN(C(c2ccc(C(F)(F)F)cc2)c2cc(Cl)c3cccnc3c2O)CC1 (centres undefined) | -0.8 | 16.3 | -50.6 | 12.5* | -0.4 | 36.3* | 16.4*
O=C(/C=C/c1ccc2c(c1)OCO2)c1ccc(O)cc1O | -0.7 | 0.6 | -64.7 | 9.3* | 0.7 | 7.5 | 5.5
Cc1cc(N/N=C/c2ccccc2Cl)nc(NCc2ccccc2)n1 | 0.6 | 19.4 | · | 10.7* | · | 0.7 | 6.2
c1ccc(C2=NN(c3ccccc3)CC2)cc1 | -22.5 | -209.2 | 0.4 | -61.7 | 0.3 | · | ·
CCCCNC(=O)CCC(=O)Nc1ccc2nc(N3CCN(C)CC3)cc(C)c2c1 | 1.0 | -176.9 | 5.8 | -63.3 | -0.2 | · | ·
COc1ccc(C(=O)C2CCCN(C(=O)c3c4c(nn3C)CCCC4)C2)cc1F (centres undefined) | -1.4 | -5.4 | -0.8 | -5.5 | · | · | ·
O=C(CSc1nnc(COc2ccc(Cl)cc2)n1Cc1ccco1)Nc1cccc2ccccc12 | 0.1 | 16.1 | · | 9.3* | · | 36.2* | 18.2*
CO[C@@H]1CN(C)C(=O)c2ccc(NS(=O)(=O)C3CCCCC3)cc2OC[C@H](C)NC[C@H]1C | · | · | 2.1 | · | 0.1 | · | ·
Cc1ccc(NC(=O)COC(=O)c2cccc(OC(F)F)c2)cc1S(=O)(=O)N1CCCCC1 | 1.0 | 12.2 | -2.4 | 9.1* | 0.1 | 45.1* | 25.2*
Nn1c(COc2cccc(Br)c2)nnc1SCC(=O)N1CCc2ccccc2C1 | 0.1 | 10.2 | · | 12.2* | · | 4.8 | 7.0
SMILES | KLK7 zymogen act | ADAM10 inh | Ecoli rRNA inh | ADAM17 inh | FGF22 binding | ADAM10 counter | ADAM17 confirm
O=C(Nc1ccccc1)[C@H]1[C@H](CO)[C@H]2Cn3c(cccc3=O)[C@H]2N1CC1CCOCC1 | · | · | 2.9 | · | · | · | ·
CC(C)CC#Cc1ccc([C@H]2[C@@H](CO)N3C(=O)CN(C(=O)NC(C)C)C[C@H]23)cc1 | · | · | -0.1 | · | · | · | ·
COc1cc(OC)cc(N(C(=O)C2COc3ccccc3O2)C(C(=O)NC2CCCCC2)c2ccc(O)cc2)c1 (centres undefined) | 0.1 | 15.2 | · | 11.1* | · | 15.0 | 10.0*
Cc1ccccc1S(=O)(=O)N1[C@@H](c2ccc(Br)cc2)C(C(=O)O)=CC[C@H]1c1ccc(Cl)cc1 | 0.7 | 13.1 | -35.7 | 9.3* | · | 11.5 | 8.7*
Cc1ccc(S(=O)(=O)N2[C@@H](c3cccc(Cl)c3)C(C(=O)O)=CC[C@H]2c2ccc(C(C)C)cc2)cc1 | -0.1 | 17.0 | -2.9 | 9.0* | 0.1 | 26.2* | 14.3*
C[C@@H]1CN([C@@H](C)CO)C(=O)c2cc(Br)cnc2O[C@@H]1CN(C)Cc1ccc(C(=O)O)cc1 | · | · | · | · | 0.2 | · | ·
C=CCn1c(N(C)C)nc2c1c(=O)[nH]c(=O)n2C | 0.6 | 14.0 | 6.8 | 9.8* | 0.3 | -17.6 | -4.5
COc1ccc(S(=O)(=O)NN(C)c2ncc(C(F)(F)F)cc2Cl)cc1 | -0.6 | -7.6 | -19.1 | 9.4* | -0.1 | 7.5 | 6.1
Cc1noc(C)c1NC(=O)N(C)C[C@@H]1OCCCC[C@@H](C)Oc2ccc(NS(=O)(=O)c3ccc(F)cc3)cc2C(=O)N([C@H](C)CO)C[C@@H]1C | · | · | 2.8 | · | 0.5 | · | ·
COc1cc(NC(=O)Nc2cccc3cccnc23)cc(OC)c1OC | -0.1 | 13.2 | -12.8 | 13.2* | -0.2 | 7.4 | 7.4
